What all share (test): universal protein binding microarray (PBM); transcription factors of Arabidopsis thaliana; high values mean tight binding
The target in one test is T1, GST-ANAC092(1-176) (Arabidopsis thaliana, UniProt Q9FKA0 1-176).
T1 sequence: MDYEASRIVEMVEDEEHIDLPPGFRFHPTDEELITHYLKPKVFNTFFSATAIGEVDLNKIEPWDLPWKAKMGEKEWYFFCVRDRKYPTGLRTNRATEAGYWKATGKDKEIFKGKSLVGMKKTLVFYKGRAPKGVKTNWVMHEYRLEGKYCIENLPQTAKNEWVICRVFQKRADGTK
The conditions noted are these: protein: recombinant; tags: GST; chain copies: 2; dsDNA, one strand shown. A digest of the protocol: (§1)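 Protein amounts were determined by A280 or anti-GST western blot after glutathione–Sepharose 4B purification of GST-tagged proteins induced in cells, with zinc acetate included for zinc-finger proteins. Duplicate runs at 200 to 500 nM final were done on custom all-10-mer Agilent 4 × 180K arrays made double-stranded by primer extension. The normalised enrichment score (E-score) over gapped and ungapped 8-mers is the measure of binding.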

Another test concerns the target GST-NTL6(1-168) (Arabidopsis thaliana, UniProt Q9SCK6 1-168). The following applies: protein: recombinant; tags: GST; chain copies: 2; dsDNA, one strand shown. A digest of the protocol: as §1
Another test concerns the target T2, GST-ANAC055(1-171) (Arabidopsis thaliana, UniProt Q9LDY8 1-171).
T2 sequence: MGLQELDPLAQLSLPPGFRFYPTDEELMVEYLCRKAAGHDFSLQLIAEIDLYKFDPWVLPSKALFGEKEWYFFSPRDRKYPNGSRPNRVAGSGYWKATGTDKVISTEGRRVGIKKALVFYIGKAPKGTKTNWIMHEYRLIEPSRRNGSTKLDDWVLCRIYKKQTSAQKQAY
The conditions noted are these: protein: recombinant; tags: GST; chain copies: 2; dsDNA, one strand shown. Put shortly: as §1

Another test deals with T3, GST-ATAF1 NAC domain (Arabidopsis thaliana, UniProt Q39013 7-158).
T3 sequence: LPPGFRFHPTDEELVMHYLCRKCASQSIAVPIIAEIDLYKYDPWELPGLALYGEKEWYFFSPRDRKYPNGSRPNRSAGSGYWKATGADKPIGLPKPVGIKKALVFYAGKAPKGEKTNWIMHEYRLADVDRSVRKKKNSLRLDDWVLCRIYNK
The following applies: protein: recombinant; tags: GST; chain copies: 2; dsDNA, one strand shown. Put shortly:
as §1

Test [1] deals with T4, GST-ANAC092(1-285) full length (Arabidopsis thaliana, UniProt Q9FKA0 1-285).
T4 sequence: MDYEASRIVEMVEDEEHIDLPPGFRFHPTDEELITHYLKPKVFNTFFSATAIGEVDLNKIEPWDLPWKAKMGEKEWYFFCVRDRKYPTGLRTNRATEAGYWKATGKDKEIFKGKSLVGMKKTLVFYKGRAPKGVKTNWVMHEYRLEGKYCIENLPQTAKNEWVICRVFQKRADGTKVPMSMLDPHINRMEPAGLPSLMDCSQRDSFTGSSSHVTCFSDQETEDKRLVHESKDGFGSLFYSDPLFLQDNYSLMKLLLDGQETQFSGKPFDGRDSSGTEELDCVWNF
The conditions noted are these: protein: recombinant; tags: GST; chain copies: 2; dsDNA, one strand shown. Put shortly:
as §1

For another test, the target named is T5, GST-NAP(1-166) (Arabidopsis thaliana, UniProt O49255 1-166).
T5 sequence: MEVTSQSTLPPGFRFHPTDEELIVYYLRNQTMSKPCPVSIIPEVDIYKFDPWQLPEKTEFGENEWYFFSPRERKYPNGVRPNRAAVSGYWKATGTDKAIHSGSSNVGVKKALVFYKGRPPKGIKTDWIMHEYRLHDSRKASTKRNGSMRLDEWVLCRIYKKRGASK
The following applies: protein: recombinant; tags: GST; chain copies: 2; dsDNA, one strand shown. A digest of the protocol: as §1

The next test concerns the target T6, GST-NST2(1-184) (Arabidopsis thaliana, UniProt Q9M274 1-184).
T6 sequence: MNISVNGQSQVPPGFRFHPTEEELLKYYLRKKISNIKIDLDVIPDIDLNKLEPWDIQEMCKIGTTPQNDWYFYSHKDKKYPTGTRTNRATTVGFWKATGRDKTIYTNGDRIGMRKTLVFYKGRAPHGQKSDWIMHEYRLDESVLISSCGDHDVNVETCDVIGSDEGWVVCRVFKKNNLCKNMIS
The conditions noted are these: protein: recombinant; tags: GST; chain copies: 2; dsDNA, one strand shown. A digest of the protocol:
as §1

For a further test, the target named is T7, GST-NTL8 NAC domain (Arabidopsis thaliana, UniProt Q9XIN7 14-156).
T7 sequence: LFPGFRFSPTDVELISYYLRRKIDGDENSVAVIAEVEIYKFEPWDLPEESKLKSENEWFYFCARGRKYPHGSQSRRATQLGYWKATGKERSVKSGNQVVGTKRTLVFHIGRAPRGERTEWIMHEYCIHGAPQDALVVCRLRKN
The following applies: protein: recombinant; tags: GST; chain copies: 2; dsDNA, one strand shown. A digest of the protocol: as §1

The next test has as its target T8, GST-SND1(1-203) (Arabidopsis thaliana, UniProt Q9LPI7 1-203).
T8 sequence: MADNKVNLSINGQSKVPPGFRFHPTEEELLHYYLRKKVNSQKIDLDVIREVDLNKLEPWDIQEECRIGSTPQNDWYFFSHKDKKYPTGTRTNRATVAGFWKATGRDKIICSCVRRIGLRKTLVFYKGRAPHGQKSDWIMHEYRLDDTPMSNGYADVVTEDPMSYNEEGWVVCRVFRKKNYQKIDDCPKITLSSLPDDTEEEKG
The following applies: protein: recombinant; tags: GST; chain copies: 2; dsDNA, one strand shown. Put shortly:
as §1

The next test concerns the target T9, GST-VND3 NAC domain (Arabidopsis thaliana, UniProt Q9FH59 12-162).
T9 sequence: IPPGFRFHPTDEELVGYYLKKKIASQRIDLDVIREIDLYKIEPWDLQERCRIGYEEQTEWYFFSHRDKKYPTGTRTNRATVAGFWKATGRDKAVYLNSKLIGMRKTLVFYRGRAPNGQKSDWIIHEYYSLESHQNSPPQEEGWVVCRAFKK
The conditions noted are these: protein: recombinant; tags: GST; chain copies: 2; dsDNA, one strand shown. Put shortly:
as §1

The next test addresses T10, GST-VND7 NAC domain (Arabidopsis thaliana, UniProt Q9C8W9 9-158).
T10 sequence: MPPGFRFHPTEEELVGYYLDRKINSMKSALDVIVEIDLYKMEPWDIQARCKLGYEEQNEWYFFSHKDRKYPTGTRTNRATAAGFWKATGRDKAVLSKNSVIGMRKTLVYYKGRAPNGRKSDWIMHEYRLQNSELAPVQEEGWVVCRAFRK
The following applies: protein: recombinant; tags: GST; chain copies: 2; dsDNA, one strand shown. Put shortly: as §1

The target of the next test is GST-WRKY1(266-371) (Arabidopsis thaliana, UniProt Q9SI37 266-371). The following applies: protein: recombinant; tags: GST; dsDNA, one strand shown. A digest of the protocol:
as §1

The target in a further test is T11, GST-ANAC019 NAC domain (Arabidopsis thaliana, UniProt Q9C932 14-162).
T11 sequence: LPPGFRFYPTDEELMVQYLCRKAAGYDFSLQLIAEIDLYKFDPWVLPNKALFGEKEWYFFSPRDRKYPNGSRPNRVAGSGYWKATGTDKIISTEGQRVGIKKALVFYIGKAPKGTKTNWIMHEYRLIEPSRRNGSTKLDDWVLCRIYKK
The conditions noted are these: protein: recombinant; tags: GST; chain copies: 2; dsDNA, one strand shown. Put shortly: as §1

Sequence of GST-NTL6(1-168) (Q9SCK6 1-168): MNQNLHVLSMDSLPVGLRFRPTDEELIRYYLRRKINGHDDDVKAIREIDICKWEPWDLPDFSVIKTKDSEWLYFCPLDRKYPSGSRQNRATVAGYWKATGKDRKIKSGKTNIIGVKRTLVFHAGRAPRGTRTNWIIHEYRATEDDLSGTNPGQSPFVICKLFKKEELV
Sequence of GST-WRKY1(266-371) (Q9SI37 266-371): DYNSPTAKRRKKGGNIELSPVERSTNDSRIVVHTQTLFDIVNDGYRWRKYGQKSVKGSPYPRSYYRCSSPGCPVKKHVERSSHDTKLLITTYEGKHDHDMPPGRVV

On to AAGTAATA, for which the binding signal is 0.31 E-score in the test with GST-ANAC092(1-176); 0.428 E-score with GST-NTL6(1-168); 0.215 E-score with GST-ANAC055(1-171); 0.207 E-score in the test with GST-ATAF1 NAC domain; 0.327 E-score in [1]; 0.14 E-score in the test with GST-NAP(1-166). Moreover, the binding signal with GST-NST2(1-184) was determined as 0.274 E-score; in the test with GST-NTL8 NAC domain it was 0.211 E-score; in the test with GST-SND1(1-203), 0.294 E-score; with GST-VND3 NAC domain, 0.216 E-score; in the test with GST-VND7 NAC domain, 0.136 E-score; in the test with GST-WRKY1(266-371), 0.074 E-score.

With GAGACGTA, the binding signal was found to be 0.194 E-score in the test with GST-ANAC092(1-176); 0.432 E-score with GST-ANAC019 NAC domain; 0.395 E-score with GST-ANAC055(1-171); 0.411 E-score with GST-ATAF1 NAC domain; 0.331 E-score in [1]; 0.396 E-score in the test with GST-NAP(1-166). Moreover, the binding signal came to 0.236 E-score with GST-NST2(1-184); 0.322 E-score with GST-SND1(1-203); 0.418 E-score with GST-VND3 NAC domain; 0.413 E-score with GST-VND7 NAC domain; 0.0734 E-score with GST-WRKY1(266-371).

Turning to GTCGCGTA, the binding signal in the test with GST-ANAC092(1-176) amounted to 0.307 E-score; with GST-NTL6(1-168), 0.0763 E-score; in the test with GST-ATAF1 NAC domain, 0.195 E-score; in test [1] it was 0.414 E-score; in the test with GST-NAP(1-166) it was 0.171 E-score; in the test with GST-NST2(1-184) it was 0.109 E-score. Also, the binding signal with GST-SND1(1-203) came out at 0.422 E-score; with GST-VND3 NAC domain it was 0.102 E-score; with GST-VND7 NAC domain it was 0.233 E-score; in the test with GST-WRKY1(266-371), 0.145 E-score.

In the case of AGATTGAC, the binding signal in the test with GST-ANAC092(1-176) came to 0.135 E-score; with GST-NTL6(1-168) it was 0.0646 E-score; in the test with GST-ANAC055(1-171) it was 0.0571 E-score; with GST-ATAF1 NAC domain, 0.0846 E-score; in test [1], 0.15 E-score; with GST-NST2(1-184) it was 0.0869 E-score. The binding signal with GST-SND1(1-203) came to 0.179 E-score; in the test with GST-VND3 NAC domain it was 0.0944 E-score; with GST-VND7 NAC domain, 0.0768 E-score; with GST-WRKY1(266-371), 0.457 E-score.

As to ATTTCCCC, the binding signal was found to be 0.143 E-score in the test with GST-ANAC092(1-176); 0.221 E-score with GST-NTL6(1-168); 0.13 E-score in the test with GST-ANAC019 NAC domain; 0.101 E-score with GST-ANAC055(1-171); 0.0697 E-score in the test with GST-ATAF1 NAC domain; 0.175 E-score in test [1]. Besides, the binding signal with GST-NAP(1-166) was determined as 0.0823 E-score; with GST-NST2(1-184), 0.17 E-score; with GST-NTL8 NAC domain, 0.428 E-score; in the test with GST-SND1(1-203), 0.199 E-score; in the test with GST-VND3 NAC domain it was 0.205 E-score; with GST-VND7 NAC domain, 0.153 E-score. For the same sequence, the binding signal in the test with GST-WRKY1(266-371) was found to be 0.116 E-score.

For the sequence AGTCAACA, the binding signal in the test with GST-ANAC092(1-176) turned out to be 0.161 E-score; in the test with GST-NTL6(1-168), 0.0859 E-score; with GST-ANAC019 NAC domain, 0.125 E-score; with GST-ANAC055(1-171), 0.0844 E-score; with GST-ATAF1 NAC domain, 0.152 E-score; in test [1] it was 0.0634 E-score. Also, the binding signal with GST-NST2(1-184) worked out at 0.0624 E-score; in the test with GST-NTL8 NAC domain it was 0.0937 E-score; with GST-SND1(1-203), 0.19 E-score; in the test with GST-VND3 NAC domain it was 0.13 E-score; in the test with GST-VND7 NAC domain it was 0.0805 E-score; with GST-WRKY1(266-371), 0.488 E-score.

In the case of GACGCAAC, the binding signal turned out to be 0.438 E-score with GST-ANAC092(1-176); 0.294 E-score with GST-ANAC019 NAC domain; 0.293 E-score in the test with GST-ANAC055(1-171); 0.282 E-score in the test with GST-ATAF1 NAC domain; 0.457 E-score in test [1]; 0.37 E-score with GST-NAP(1-166). For the same sequence, the binding signal in the test with GST-NST2(1-184) amounted to 0.295 E-score; with GST-SND1(1-203) it was 0.325 E-score; in the test with GST-VND3 NAC domain it was 0.295 E-score; with GST-VND7 NAC domain, 0.259 E-score; in the test with GST-WRKY1(266-371) it was 0.0608 E-score.
